Compounds with a hit are over-represented: about 19% of the library has one in this group of screens.
TDP1 cell CPT – growth inhibition of DT40 Tdp1-/-;hTDP1 cells with camptothecin (screen for TDP1 inhibitors). chicken DT40 Tdp1-/-;hTDP1 cells + 20 nM CPT, ATP luminescence, 48 h. AID 686979. Potency, µM (series often up to 46.2 µM), most hits filed as inhibitors. 420,000 compounds, 12% hits; also: nearly all actives have a fitted effect of over 55% in size
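Chicken DT40 Tdp1-/- cells stably complemented with human TDP1 were seeded at 400 cells/well in medium containing 20 nM camptothecin, exposed to pin-transferred compounds, and grown at 37 °C for at least 48 hr. Viability was read as ATP luminescence.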
HepG2 tox – HepG2 cytotoxicity, counter-screen for TGF-b inhibitors | HepG2 CAGA-GFP viability, ATP luminescence, 18 h | Potency, µM (doses to about 46.1 µM), actives largely listed as cytotoxic | 410,000 compounds, 0.76% hits
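CellTiter-Glo luminescence gave cytotoxicity after 18 hours at 37 degrees C. The cells were HepG2 CAGA-GFP in 1% FBS DMEM, stimulated with 500 pg/mL TGF-beta after compound addition. %Activity was normalised to no-cell wells (complete cell-killing) and DMSO (no toxicity), and curves were fitted and classified.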
TDP1 cell noCPT – qHTS for Inhibitors of human tyrosyl-DNA phosphodiesterase 1 (TDP1): qHTS in cells in absence of CPT; AID 686978, 2013; DT40 Tdp1-/- hTDP1 cells, no CPT, ATP luminescence, 48 h; 420,000 compounds, 15% hits; Potency, µM (top dose mostly 46.2 µM), hits mostly inhibitors; also: nearly all actives have a fitted effect of over 55% in size
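Luminescent ATP content (CellTiter-Glo) served as the growth readout. Knockout chicken DT40 cells expressing human TDP1 were exposed to compounds without camptothecin for a minimum 48 hr at 37 °C.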
S-ASM inh – blocks human secretory acid sphingomyelinase; AID 504937; Potency, µM (highest dose often 57.5 µM), actives largely listed as inhibitors; placental ASM, HMU-PC fluorogenic substrate, 60 min; P17405; 340,000 compounds, 0.006% hits
Target sequence (P17405 47-631 limits assumed): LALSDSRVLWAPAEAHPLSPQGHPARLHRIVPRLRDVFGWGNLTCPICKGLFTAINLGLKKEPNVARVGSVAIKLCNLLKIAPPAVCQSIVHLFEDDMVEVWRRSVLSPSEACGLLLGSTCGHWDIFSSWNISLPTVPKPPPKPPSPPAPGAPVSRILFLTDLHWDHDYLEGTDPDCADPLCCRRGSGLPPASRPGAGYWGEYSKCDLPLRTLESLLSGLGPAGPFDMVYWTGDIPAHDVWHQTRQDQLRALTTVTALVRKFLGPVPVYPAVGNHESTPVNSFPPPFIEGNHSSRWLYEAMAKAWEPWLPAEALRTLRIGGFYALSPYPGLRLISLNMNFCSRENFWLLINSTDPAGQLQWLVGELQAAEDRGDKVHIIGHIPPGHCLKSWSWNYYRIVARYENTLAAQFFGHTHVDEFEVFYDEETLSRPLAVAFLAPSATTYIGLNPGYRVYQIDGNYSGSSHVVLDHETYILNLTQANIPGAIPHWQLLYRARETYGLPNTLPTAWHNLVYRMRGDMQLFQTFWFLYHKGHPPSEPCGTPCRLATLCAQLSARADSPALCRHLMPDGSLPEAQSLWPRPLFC
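Fluorescence read-out (Ex 386 nm, Em 447 nm) after stopping the reaction at pH 10. Enzyme: ASM from human placenta; substrate HMU-PC0, 9 uM final; 60 min, 37 °C. Compound preincubation 10 min, ambient temperature.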
IL-1B inflam inh – blocks inflammasome-driven IL-1 beta release | THP-1 LPS/ATP IL-1B secretion, AlphaLISA, 16 h; active compounds read low | activity change, % at 57.5 µM | 360,000 compounds, 4.7% hits | AID 743279; in the data active = activity change below about -50%; inconclusive = mostly about -30% to -49%
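Secreted IL-1B measured by AlphaLISA bead assay after 16 h compound exposure of THP-1 cells; compounds (final up to 57.5 uM) added 1 h before LPS (250 ng/mL) and ATP (1.25 mM) stimulation; lower signal means less secretion.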
TGFb SMAD3 inh – inhibitors of TGF-b signaling. HepG2 CAGA-GFP TGF-b/SMAD3 reporter, GFP fluorescence, 18 h; TGF-beta stimulated, 500 pg/mL final. Potency, µM (top dose mostly 46.1 µM), usual class: inhibitors. 410,000 compounds, 1.2% hits. AID 588855; also: nearly all actives have a fitted effect of over 65% in size
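Inhibition of TGF-beta-driven CAGA-GFP reporter expression in HEPG2 cells is measured by cellular GFP fluorescence after 18 h stimulation with 500 pg/mL recombinant TGF-beta in 1% FBS medium at 37 degrees C.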
Each line names hits and unclear results; the compound was inactive in the other large screens. Unless noted, calls follow the shape of the dose curve; as a rule, active = well fitted curve in the direction sought with a large enough effect; inconclusive = small, poorly fitted or top-dose-only effect, or another doubt; inactive = no such curve, though single readings can be large; an effect the other way counts as inactive or inconclusive.

Cn1cc(C(=O)[C@@H]2CCc3nc[nH]c3C2)c2ccccc21	none (no result: HepG2 tox, S-ASM inh, IL-1B inflam inh, TGFb SMAD3 inh)
CSc1ccc(CN(C)Cc2nc3cc(C(F)(F)F)ccc3c(=O)[nH]2)cc1	TDP1 cell CPT inconclusive, TDP1 cell noCPT inconclusive
O=C(Cn1cnc2c(NCc3ccccc3)ncnc21)NCCc1cc2ccccc2[nH]1	none
COCCN(C(=O)COC(=O)Cc1ccc(Cl)cc1)c1c(N)n(Cc2ccccc2)c(=O)[nH]c1=O	none (no result: S-ASM inh)
COc1ccc(/C=C(\C#N)c2nc3ccccc3[nH]2)cc1O	TDP1 cell CPT 15µM, TDP1 cell noCPT 21µM, IL-1B inflam inh inconclusive
O=C(NCC1CCCO1)c1cc2c([nH]c3ccccc32)c(-c2cccc(Cl)c2)n1 (stereo unspecified)	TDP1 cell CPT 4.1µM, TDP1 cell noCPT 2.3µM, IL-1B inflam inh -65, TGFb SMAD3 inh inconclusive
CCC1(c2ccccc2)C(=O)N(C(=O)OC(C)(C)C)N1C(=O)OC(C)(C)C (stereo unspecified)	IL-1B inflam inh inconclusive
CCCn1cc(S(=O)(=O)c2ccccc2)c(=O)c2cc(CC)ccc21	IL-1B inflam inh -50
CCOc1ccc(-c2cc3nc(C4CCN(C(=O)OC(C)(C)C)CC4)c(C(=O)O)cn3n2)cc1	TDP1 cell CPT inconclusive, TDP1 cell noCPT inconclusive
O=C(O)c1ccc(/C=C2/SC(=S)N(Cc3ccccc3)C2=O)cc1	none
NC(=O)C1=C[C@H](c2ccc(Br)cc2)C[C@H](OCc2ccc(CO)cc2)O1	TDP1 cell CPT 13µM, TDP1 cell noCPT 20.6µM
Cc1ccc(OC(=O)c2cc(-c3ccc4c(c3)OCCO4)on2)c(C)c1	none (no result: S-ASM inh, IL-1B inflam inh)
O=C(CCCN1C(=O)/C(=C\c2ccccc2)SC1=S)Nc1ccc(C(=O)O)cc1	none
O=C(NCC(c1cccnc1)N1CCN(c2ccccc2)CC1)OCc1ccccc1 (stereo unspecified)	TDP1 cell CPT inconclusive, TDP1 cell noCPT inconclusive
c1ccc(-c2noc(CN3CCN(C(c4ccccc4)c4ccccc4)CC3)n2)cc1	TDP1 cell noCPT inconclusive, IL-1B inflam inh -87
O=C(COC(=O)C1CCN(S(=O)(=O)c2c(Cl)cccc2Cl)CC1)NCc1ccco1	none
CSc1nnc(-c2cc3c(-c4ccccc4)nn(C)c3s2)n1C	TDP1 cell CPT inconclusive, TDP1 cell noCPT 23µM, IL-1B inflam inh inconclusive, TGFb SMAD3 inh inconclusive
CC(=O)c1ccc(NC(=O)CCCN2C(=O)/C(=C/C(C)=C/c3ccccc3)SC2=S)cc1	TDP1 cell CPT inconclusive, TDP1 cell noCPT 23.1µM, IL-1B inflam inh -65.7
COc1cccc(Oc2ccc(N/C=C/C(=O)C(C)(C)C)cc2)c1	TDP1 cell noCPT inconclusive, IL-1B inflam inh -64.7
Cc1ccc(SCC(=O)Nc2ccc(N3CCN(C)CC3)c(F)c2)c(C)c1	TDP1 cell CPT 21µM, TDP1 cell noCPT 16µM

Bioassay records as filed in PubChem BioAssay.
